According to PubChem BioAssay (NCATS):
Inconclusive results are not listed. Where a call stands in place of a potency, no number is given. Calls of active or inactive are those of the source. Calls come from the whole dose curve; as a rule, active = well fitted inhibition curve with a large enough effect; inconclusive = small, poorly fitted or top-dose-only effect; inactive = flat fitted curve, though single readings scatter.

tested on: CRL-7250; assay: qHTS assay to identify novel small-molecules to repurpose for Merkel cell carcinoma treatment (AID 1296009); details: MCC and control cell lines, CellTiter-Glo viability, 72 h; series mostly up to 92 µM; note: nearly all actives have a fitted effect of over 60% in size
Method in brief: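 Dose-response viability screen; 72 hr exposure at 37 degree celsius; CellTiter-Glo added, 10 min room temperature, luminescence read; RLUs scaled between no-cell and DMSO wells.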

| Compound | Potency | outcome |
| --- | --- | --- |
| COc1ccc(CN2C(=O)C(=O)c3cc(S(=O)(=O)N4CCC[C@H]4COc4cccnc4)ccc32)cc1 | inactive |  |
| CC(NC(=O)[C@H](Cc1ccccc1)NC(=O)OCc1ccccc1)C(=O)CF (some centres undefined) | inactive |  |
| CC(=O)O[C@@H]1[C@H]2[C@@H](OC(=O)c3ccccc3)[C@@H](C)C[C@]2(O)[C@H](OC(C)=O)[C@@]2(C)[C@@H]3CC(C)(C)C(=O)[C@]3(OC(C)=O)C[C@@]12C | inactive |  |
| COC(=O)c1cc(OC)cc(OC)c1C(=O)c1c(OC)cc2c(c1O)C1CCC(O)C(C)(O2)O1 (centres undefined) | inactive |  |
| C=C1CC[C@@H]2[C@](C)(CO[C@@H]3O[C@H](CO)[C@@H](O)[C@H](O)[C@H]3O)CCC[C@@]2(C)[C@@H]1CCC1=CCOC1=O | inactive |  |
| CC(/C=C/[C@]1(O)[C@@]2(C)CO[C@@]1(C)C[C@@H](O)C2)=C\C(=O)O[C@@H]1O[C@H](CO)[C@@H](O)[C@H](O)[C@H]1O | inactive |  |
| O=C(NCC1(N2CCN(c3ccccc3)CC2)CCOCC1)c1cccnc1Sc1ccccc1 | inactive |  |
| Cc1cccc(NC(=O)CN2CCC(c3ccccn3)CC2)c1 | inactive |  |
| C=CC(C)(O)CC/C=C(/C)C(=O)OC1C(OC2OCC(OC3OC(CO)C(O)C(O)C3O)C(OC3OCC(O)C(OC4OC(C)C(O)C(O)C4O)C3O)C2O)COC(OC(=O)C23CCC(C)(C)CC2C2=CCC4C5(C)CCC(OC6OC(CO)C(OC7OC(CO)C(O)C(OC8OCC(O)C(O)C8O)C7O)C(O)C6O)C(C)(C)C5CCC4(C)C2(C)CC3O)C1O (centres undefined) |  | inactive [at 4.96 µM] |
| C[C@@H]1O[C@@H](O[C@H]2[C@H](OC(=O)[C@]34CCC(C)(C)C[C@H]3C3=CCC5[C@@]6(C)C[C@@H](O)[C@@H](O[C@@H]7O[C@H](CO)[C@@H](O)[C@H](O)[C@H]7O)[C@@](C)(CO)C6[C@H](O)C[C@@]5(C)[C@]3(C)CC4)OC[C@H](O)[C@@H]2O)[C@H](O)[C@H](O[C@@H]2OC[C@](O)(CO)[C@H]2O)[C@H]1O[C@@H]1OC[C@@H](O)[C@H](O[C@H]2O[C@H](C)[C@@H](O)[C@H](O)[C@@H]2O)[C@H]1O (some centres undefined) |  | inactive [at 9.27 µM] |
| COC(=O)c1cc(CN2CCN(C(=N)N)CC2)cc(C(=O)N2CCN(C(=O)c3ccc(C(=N)N)cc3)CC2)c1 | inactive |  |
| CC/C(=C(\c1ccc(O)cc1)c1ccc(OCCNC)cc1)c1ccccc1 | inactive |  |
| CC(C)c1ccc(NC(=O)Cn2cnc3c2c(=O)n(C)c(=O)n3C)cc1 | inactive |  |
| O=C(O)c1cc(C(F)(F)F)ccc1N1CC[C@H](OCc2ccccn2)C1 | inactive |  |
| COc1cc2c(cc1OC)N1C(=O)C[C@]34C=CCN5CC[C@@H]2[C@@H](CC3)[C@]514 | inactive |  |
| CCC(C)/C=C(C)/C=C/C1=CC2=C(Cl)C(=O)C(C)(OC(C)=O)C(=O)C2=CN1CCCC(=O)O (centres undefined) | inactive |  |
| COC(=O)C1=COC(OC2OC(CO)C(O)C(O)C2O)C2C(COC(=O)/C=C/c3ccc(O)c(O)c3)C(O)C(O)C12 (centres undefined) | inactive |  |
| CC1CCC2(C(=O)OC3OC(COC4OC(CO)C(O)C(O)C4O)C(O)C(O)C3O)CCC3(C)C(=CCC4C5(C)CCC(O)C(C)(C(=O)O)C5CCC43C)C2C1(C)O (centres undefined) |  | inactive [at 9.27 µM] |
| COC(=O)C1=CO[C@@H](O[C@@H]2O[C@H](CO)[C@@H](O)[C@H](O)[C@H]2O)[C@@H]2[C@@H](CO)[C@@H](O)C(O)[C@H]12 (some centres undefined) | inactive |  |
| CN(Cc1ccc(C(=O)O)cc1)c1ccc(OCc2c(-c3c(Cl)cccc3Cl)noc2C2CC2)nc1C(F)(F)F | inactive |  |
| CC(=O)OC1C(C)C2C(OC3OC(CO)C(O)C(O)C3O)OC=C(C(=O)O)C2C1OC(=O)c1ccccc1 (centres undefined) | inactive |  |
| CC(=O)c1cc2c(cc1O)OC(C)(C)C=C2 | inactive |  |
| CC(=O)OCC1OC(O[C@H]2CC[C@@]3(C)C(CC[C@]4(C)C3CC=C3[C@@H]5CC(C)(C)CC[C@]5(C(=O)O)CC[C@]34C)[C@]2(C)CO)C(O)C(O)C1OC1OC(C)C(O)C(OC2OCC(O)C(O)C2O)C1O (some centres undefined) |  | inactive [at 9.27 µM] |
| C[C@@H]1O[C@@H](O[C@@H]2[C@@H](O)[C@H](O[C@H]3[C@H](O[C@H]4CC[C@@]5(C)C(CC[C@]6(C)C5CC=C5[C@@H]7CC(C)(C)CC[C@]7(C(=O)O[C@@H]7O[C@H](CO)[C@@H](O)[C@H](O)[C@H]7O[C@@H]7O[C@@H](C)[C@H](O[C@@H]8O[C@@H](C)[C@H](O)[C@@H](O)[C@H]8O)[C@@H](O)[C@H]7O)CC[C@]56C)[C@@]4(C)CO)O[C@H](C(=O)O)[C@@H](O)[C@@H]3O)O[C@H](CO)[C@H]2O)[C@H](O)[C@H](O)[C@H]1O (some centres undefined) |  | inactive [at 9.27 µM] |
